In the supplement of paper PMC12350171:
Counter-ions that a name gives are not always drawn. A number with no mark means an inactive call.

Legend:
Conditions in all cases: 20 µM
[1] = test system: Salmonella enterica typhimurium; test: growth AUC normalised to DMSO control (fraction of control); higher = less growth inhibition, active = hit call of the paper
Outline: (§1)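 Hemin and NAD were added to the medium for Haemophilus parainfluenzae. All pathogens, after two anaerobic passages, were inoculated at a starting OD578 of 0.01 into pre-reduced mGAM plates with 20 μM compound and 1% DMSO under breathable seals, and OD578 was read hourly for 24 h in three biological replicates. AUC of each growth curve was obtained with the trapezoidal rule up to the exponential-to-stationary transition and normalised to DMSO controls from the same plate.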

Shigella flexneri = test: as above
Outline: as §1

Vibrio cholerae = test: as above
Outline: as §1

[2] = test system: Yersinia pseudotuberculosis; test: as above
Outline: as §1

P. vulgatus RND KO = test: growth AUC normalised to DMSO control (median) (fraction of control); higher = less growth inhibition, active = hit call of the paper
Outline: (§2)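 After two overnight anaerobic passages, strains were inoculated at OD578 0.01 into mGAM in 96-well plates containing approved-drug library compounds at 20 μM and 1% DMSO. Growth was followed by reading OD578 hourly for 24 h within an anaerobic incubator. Area under the curve, taken by the trapezoidal rule up to the start of stationary phase, was normalised to same-plate vehicle wells, and the median of three biological replicates is listed.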

P. vulgatus WT = test: as above
Outline: as §2

[3] = test system: S. enterica typhimurium WT; test: as above
Outline: as §2

[4] = test system: S. enterica typhimurium tolC KO; test: as above
Outline: as §2
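Wherever growth AUC normalised to DMSO control (median) is given: active when median AUC fell below 0.1.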

| SMILES | growth AUC normalised to DMSO control [1] | growth AUC normalised to DMSO control (Shigella flexneri) | growth AUC normalised to DMSO control (Vibrio cholerae) | growth AUC normalised to DMSO control [2] | growth AUC normalised to DMSO control (P. vulgatus RND KO) | growth AUC normalised to DMSO control (P. vulgatus WT) | growth AUC normalised to DMSO control [3] | growth AUC normalised to DMSO control [4] |
| --- | --- | --- | --- | --- | --- | --- | --- | --- |
| CCCN(CCC)CCc1cccc2c1CC(=O)N2 [Ropinirole hydrochloride] | 0.997 | 1.02 | 0.976 | 0.985 | 1.03 | 1.04 | 1 | 0.988 |
| CCN1C(=O)NC(c2ccccc2)C1=O (stereo not drawn) [Ethotoin] | 0.995 | 0.99 | 0.996 | 0.992 | 1 | 0.993 | 0.987 | 1 |
| CC(c1cc2ccccc2s1)N(O)C(N)=O (stereo not drawn) [Zileuton] | 0.987 | 0.986 | 1 | 0.931 | 1.01 | 0.985 | 1 | 0.993 |
| NCc1ccccc1CC(=O)N[C@@H]1C(=O)N2C(C(=O)O)=C(CSc3nnnn3CC(=O)O)CS[C@H]12 [Ceforanide] | 0.00985 (active) | 0.0434 (active) | 0.0984 (active) | 0.023 (active) | 0.00761 (active) | 0.014 (active) | 0.00887 (active) | 0.00597 (active) |
| CC1(C)S[C@@H]2[C@H](NC(=O)[C@H](C(=O)O)c3ccsc3)C(=O)N2[C@H]1C(=O)O [Ticarcillin sodium] | 0.00595 (active) | 0.178 (active) | 0.116 (active) | 0.0593 (active) | 0.00834 (active) | 0.0131 (active) | 0.00844 (active) | 0.0028 (active) |
| N=C(N)NCc1cccc(I)c1 [Iobenguane sulfate] | 1.03 | 1.03 | 1.06 | 1.01 | 1.09 | 1.1 | 1.01 | 1 |
| Nc1nc(Cl)nc2c1ncn2[C@H]1C[C@H](O)[C@@H](CO)O1 [Cladribine] | 0.985 | 0.949 | 0.982 | 1 | 1.01 | 1.02 | 0.915 | 0.911 |
| CCc1c2c(nc3ccc(OC(=O)N4CCC(N5CCCCC5)CC4)cc13)-c1cc3c(c(=O)n1C2)COC(=O)[C@]3(O)CC [Irinotecan hydrochloride trihydrate] | 0.999 | 1.01 | 1.01 | 0.998 | 1 | 1.1 | 1 | 0.986 |
| CN(CCOc1ccc(CC2SC(=O)NC2=O)cc1)c1ccccn1 (stereo not drawn) [Rosiglitazone hydrochloride] | 1.02 | 1.08 | 1.01 | 0.975 | 1.06 | 1.04 | 1.02 | 0.993 |
| CN(C)CCCN1c2ccccc2CCc2ccc(Cl)cc21 [Clomipramine hydrochloride] | 0.992 | 1 | 0.874 | 1.01 | 0.976 | 0.957 | 1.01 | 0.962 |
| COc1ccccc1N1CCN(CCCCNC(=O)c2ccc3ccccc3c2)CC1 | 1.01 | 1.03 | 0.0446 (active) | 0.978 | 1.02 | 1.08 | 0.985 | 0.753 |
| CCN(CC)CCOC(=O)C(c1ccccc1)C1CCCCC1 (stereo not drawn) [Drofenine hydrochloride] | 0.989 | 1.01 | 0.929 | 1 | 1.01 | 1.03 | 0.989 | 0.943 |
| CCCNC(C)C(=O)Nc1ccccc1C (stereo not drawn) [Prilocaine hydrochloride] | 0.987 | 1 | 1 | 0.998 | 0.99 | 1 | 0.992 | 0.993 |
| O=C(O)c1cc(=O)c2c(OCC(O)COc3cccc4oc(C(=O)O)cc(=O)c34)cccc2o1 [Cromolyn disodium salt] | 0.98 | 0.995 | 1 | 1 | 1.03 | 1.03 | 1.02 | 0.996 |
| O=C(NCC1CCCCN1)c1cc(OCC(F)(F)F)ccc1OCC(F)(F)F (stereo not drawn) [Flecainide acetate] | 0.995 | 0.966 | 0.988 | 0.989 | 1 | 1.03 | 1 | 1 |
| Cc1c(C)c2c(c(C)c1O)CCC(C)(COc1ccc(CC3SC(=O)NC3=O)cc1)O2 (stereo not drawn) [Troglitazone] | 0.992 | 0.97 | 0.986 | 0.974 | 0.839 | 0.892 | 0.997 | 0.97 |

| SMILES | growth AUC normalised to DMSO control [1] | growth AUC normalised to DMSO control (Shigella flexneri) | growth AUC normalised to DMSO control (Vibrio cholerae) | growth AUC normalised to DMSO control [2] | growth AUC normalised to DMSO control (P. vulgatus RND KO) | growth AUC normalised to DMSO control (P. vulgatus WT) | growth AUC normalised to DMSO control [3] | growth AUC normalised to DMSO control [4] |
| --- | --- | --- | --- | --- | --- | --- | --- | --- |
| COC1=C(OC)C(=O)C(CCCCCCCCCCO)=C(C)C1=O [Idebenone] | 1.02 | 1.01 | 0.989 | 1.02 | 0.913 | 0.95 | 1.01 | 0.972 |
| CC1CCc2c(N3CCC(O)CC3)c(F)cc3c(=O)c(C(=O)O)cn1c23 (stereo not drawn) [Nadifloxacin] | 0.00794 (active) | 0.0399 (active) | 0.0237 (active) | 0.0176 (active) | 0.0102 (active) | 0.00997 (active) | 0.0247 (active) | 0.00372 (active) |
| N=C(N)NCC1COC2(CCCCC2)O1 (stereo not drawn) [Guanadrel sulfate] | 0.979 | 0.964 | 0.983 | 0.985 | 0.965 | 0.969 | 0.994 | 0.99 |
| Cc1ccc(-c2ncc(Cl)cc2-c2ccc(S(C)(=O)=O)cc2)cn1 [Etoricoxib] | 1.01 | 1.03 | 1.03 | 0.989 | 1.01 | 1.03 | 0.972 | 0.978 |
| c1ccc2[nH]c(-c3cscn3)nc2c1 [Tiabendazole] | 0.97 | 0.954 | 0.956 | 0.975 | 0.971 | 0.971 | 1 | 0.995 |
| COCCc1ccc(OCC(O)CNC(C)C)cc1 (stereo not drawn) [Metoprolol-(+)-tartrate salt] | 0.996 | 0.977 | 0.998 | 0.996 | 1.01 | 1.03 | 1 | 1.01 |
| CCC(=O)O[C@@H](O[P@](=O)(CCCCc1ccccc1)CC(=O)N1C[C@H](C2CCCCC2)C[C@H]1C(=O)O)C(C)C [Fosinopril] | 1 | 1.04 | 1.05 | 1 | 0.998 | 1.02 | 1 | 1.01 |
| CCCc1cc(C(N)=S)ccn1 [Prothionamide] | 1 | 1 | 1.01 | 1 | 0.988 | 0.997 | 0.987 | 0.981 |
| CNS(=O)(=O)Cc1ccc2[nH]cc(CCN(C)C)c2c1 [Sumatriptan succinate] | 0.996 | 0.967 | 0.988 | 1 | 1.03 | 1.01 | 1.01 | 1 |
| CCC[C@@H]1C[C@@H](C(=O)N[C@@H]([C@H]2O[C@H](SC)[C@H](O)[C@@H](O)[C@H]2O)[C@H](C)Cl)N(C)C1 [Clindamycin hydrochloride] | 0.722 (active) | 0.648 (active) | 0.143 (active) | 0.0588 (active) | 0.0135 (active) | 0.0132 (active) | 0.835 | 0.437 |
| Cn1c(=O)c2c(ncn2CC(=O)O)n(C)c1=O [Acefylline] | 0.979 | 0.987 | 0.98 | 0.987 | 0.987 | 0.996 | 0.996 | 1.01 |
| CCC(=O)O[C@]1(C(=O)CCl)[C@@H](C)C[C@H]2[C@@H]3CCC4=CC(=O)C=C[C@]4(C)[C@@]3(F)[C@@H](O)C[C@@]21C [Clobetasol propionate] | 1.01 | 1.04 | 1.02 | 1.01 | 1.02 | 1.05 | 1 | 0.927 |
| CCC1(c2ccccc2)NC(=O)N(C)C1=O (stereo not drawn) [Mephenytoin] | 1.01 | 0.997 | 1.02 | 1.01 | 1 | 1.03 | 1 | 1 |
| CN1CCC(=C2c3ccccc3CC(=O)c3sccc32)CC1 [Ketotifen fumarate] | 1.01 | 0.999 | 0.985 | 1.01 | 0.979 | 0.997 | 1.01 | 0.999 |
| CCN(CC)CCNC(=O)c1cc(S(C)(=O)=O)ccc1OC [Tiapride hydrochloride] | 0.985 | 0.992 | 1 | 1.01 | 0.961 | 0.952 | 0.992 | 0.999 |
